# Assay results as given in PMC4336329 (PLoS ONE, 2015).
# The whole screen tested about 310,000 compounds, of which about 14,000 (4.5%) showed an effect of 50% or more. Effects have a minus sign here. Many of the other results were omitted from the sample, so strong results are more common in it than they were.
# Target: human ether-à-go-go-related gene (hERG) potassium channel (human, UniProt Q12809)
# Assay: primary screen, population patch clamp on CHO cells stably expressing hERG; higher = less effect of the substance
# 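Note: peak tail current of the secondary pulse compared with the same well before compound.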
# Sequence of human ether-à-go-go-related gene (hERG) potassium channel (Q12809 whole entry, looked up): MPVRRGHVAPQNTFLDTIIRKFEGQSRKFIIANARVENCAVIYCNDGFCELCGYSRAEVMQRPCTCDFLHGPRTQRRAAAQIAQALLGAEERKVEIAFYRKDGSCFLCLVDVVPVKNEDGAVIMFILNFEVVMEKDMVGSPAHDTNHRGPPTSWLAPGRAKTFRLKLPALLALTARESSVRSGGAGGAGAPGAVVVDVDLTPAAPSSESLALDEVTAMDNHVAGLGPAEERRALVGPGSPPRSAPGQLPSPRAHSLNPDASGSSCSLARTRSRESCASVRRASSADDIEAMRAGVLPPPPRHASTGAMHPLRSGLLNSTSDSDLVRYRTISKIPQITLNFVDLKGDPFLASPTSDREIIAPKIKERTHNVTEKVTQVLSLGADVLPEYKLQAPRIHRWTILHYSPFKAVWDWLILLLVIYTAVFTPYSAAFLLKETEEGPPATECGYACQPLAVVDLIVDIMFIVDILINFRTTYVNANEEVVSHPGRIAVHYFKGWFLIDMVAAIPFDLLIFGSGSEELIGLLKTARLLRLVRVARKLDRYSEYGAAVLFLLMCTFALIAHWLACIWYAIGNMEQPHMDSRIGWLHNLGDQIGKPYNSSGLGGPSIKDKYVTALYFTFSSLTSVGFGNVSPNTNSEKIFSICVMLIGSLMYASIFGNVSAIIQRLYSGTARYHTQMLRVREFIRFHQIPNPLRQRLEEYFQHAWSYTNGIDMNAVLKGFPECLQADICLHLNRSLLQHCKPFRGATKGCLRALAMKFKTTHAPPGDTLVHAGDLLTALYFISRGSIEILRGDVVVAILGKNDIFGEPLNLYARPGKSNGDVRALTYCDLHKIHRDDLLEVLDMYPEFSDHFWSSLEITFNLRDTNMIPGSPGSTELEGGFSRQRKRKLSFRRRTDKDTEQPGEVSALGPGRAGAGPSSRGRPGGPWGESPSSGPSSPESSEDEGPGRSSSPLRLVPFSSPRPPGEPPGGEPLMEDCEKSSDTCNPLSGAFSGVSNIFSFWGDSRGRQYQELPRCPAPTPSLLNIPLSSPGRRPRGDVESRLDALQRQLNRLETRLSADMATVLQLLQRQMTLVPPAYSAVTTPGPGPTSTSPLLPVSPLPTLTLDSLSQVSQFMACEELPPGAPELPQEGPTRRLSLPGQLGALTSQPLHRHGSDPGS
row,SMILES,"hERG current change (%, negative = inhibition) at 10uM"
1,O=C(Cn1cc(C(=O)C2CCCCC2)c2ccccc21)NCC1CCCO1 (centres unmarked),-14.8%
2,Cc1ccc(SCc2ccc(C(=O)NCc3cccnc3)cc2)cc1,3.85%
3,CCN1C(=O)CC(c2ccco2)Sc2ccccc21 (centres unmarked),-16.8%
4,CCOC(=O)N1CCC(N2C(=O)c3ccccc3C2Nc2cc(C(=O)OC)cc(C(=O)OC)c2)CC1 (centres unmarked),-17.5%
5,CCOC(=O)N1CCC(NC(=O)C(NS(=O)(=O)c2ccc3c(c2)CCN3C(=O)CC)C(C)C)CC1 (centres unmarked),-6.47%
6,COc1ccccc1OCC(=O)NCCSCc1ccccc1Cl,-22.6%
7,CCOC(=O)CCCn1ncn2c(cc3occc32)c1=O,-0.3%
8,Cc1ccc(NC(=O)CN(C)C(=O)c2ccc3[nH]c4c(c3c2)CC(C)CC4)cc1 (centres unmarked),8.58%
9,OCCNc1nc(OCC(F)(F)F)nc(N2CCN(C34CC5CC(CC(C5)C3)C4)CC2)n1,-37.9%
10,CCN(CC)CCOC(=O)c1ccc2c(c1)OCCO2.Cl,-11.4%
11,Cc1ccc(S(=O)(=O)N(CC(=O)NCc2cccnc2)c2ccc(F)cc2)cc1,-61.2%
12,C=CCn1c(SCC(=O)NC2CC2)nc2sc(CC)cc2c1=O,-54.6%
13,CC(NC(=O)c1cc(S(=O)(=O)N2CCCC2)cn1C)c1ccccc1 (centres unmarked),-0.137%
14,N#CC1(NC(=O)CN2C(=O)NC3(CCCCCC3)C2=O)CCCCC1,-0.951%
15,CCCC(=O)NC(=S)Nc1cccc(NC(=O)c2ccccc2)c1,-1.54%
16,Cn1c(-c2ccccc2)cnc1NCc1cccc([N+](=O)[O-])c1,-72%
17,COc1ccc(C(=O)NNC(=O)COc2ccc(Cl)cc2C)cc1S(=O)(=O)N1CCOCC1,-77.1%
18,COc1cc2ncnc(NCc3cccc(Cl)c3)c2cc1OC,-63.9%
19,O=C(CCN1C(=O)S/C(=C\c2cccs2)C1=O)Nc1nccs1,9.41%
20,COc1ccc(CCNC(=O)C2CCCN2C(=O)Nc2ccc(F)cc2)cc1OC (centres unmarked),16.5%
21,O=C(NC1CCN(Cc2ccccc2)CC1)c1cccc(Br)c1,-63.8%
22,Cc1noc(NS(=O)(=O)c2ccc(NC(=O)C34CCC(CC3)C4)cc2)c1C,-9.55%
23,CCc1ccc(NC(=O)c2sc3nc(C)nc(N4CCN(c5ccccn5)CC4)c3c2C)cc1,5.47%
